Assay outcomes from PubChem.
nsP2pro inh: CHIKV nsP2 protease inhibition, primary qHTS; Q8JUX6; FRET peptide cleavage, nsP2pro, fluorescence 1 h; Potency, µM (series often up to 24.9 µM), for inactives: at the highest dose activity change, negative = inhibition, hits mostly inhibitors; 31,000 tested, 1.1% active; AID 1964107; also: nearly all actives have a fitted effect of over 60% in size
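FRET cleavage of 2.5 uM peptide 2 by 150 nM CHIKV protease domain at pH 8.0 (Tris, Tween 20). Compounds at 7 concentrations (up to 25 uM) preincubated 15 min. Fluorescence read after 1 h at room temperature.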
CHIKV nsP2 cell: secondary cell-based test for CHIKV nsP2 protease inhibitors; shares compounds with nsP2pro inh; Potency, µM (titrated, usually from 51.1 µM), inactives show top-dose activity change, negative = inhibition, usual class: inhibitors; 450 tested, 10% active; cell-based CHIKV nsP2 protease reporter assay; also: nearly all actives have a fitted effect of over 70% in size
Target sequence (Q8JUX6 220-798 limits assumed): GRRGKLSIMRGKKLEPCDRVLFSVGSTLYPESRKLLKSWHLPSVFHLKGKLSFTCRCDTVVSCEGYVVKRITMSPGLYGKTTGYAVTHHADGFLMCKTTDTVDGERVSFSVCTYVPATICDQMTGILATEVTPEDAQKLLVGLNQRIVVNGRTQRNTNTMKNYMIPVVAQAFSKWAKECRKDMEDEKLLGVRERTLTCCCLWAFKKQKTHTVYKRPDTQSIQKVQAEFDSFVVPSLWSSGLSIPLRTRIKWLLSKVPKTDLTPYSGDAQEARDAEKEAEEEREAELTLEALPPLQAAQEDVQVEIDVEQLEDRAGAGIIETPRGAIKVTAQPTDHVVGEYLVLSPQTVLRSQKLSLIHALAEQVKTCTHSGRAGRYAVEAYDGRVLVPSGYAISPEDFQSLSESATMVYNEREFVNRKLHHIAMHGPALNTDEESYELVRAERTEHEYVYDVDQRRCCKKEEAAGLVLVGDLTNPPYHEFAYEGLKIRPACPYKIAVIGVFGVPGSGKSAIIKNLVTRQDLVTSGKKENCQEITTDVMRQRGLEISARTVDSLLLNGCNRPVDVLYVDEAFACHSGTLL
CHIKV NSP2 FL: selectivity test for CHIKV nsP2 protease inhibitors: full-length NSP2; shares compounds with nsP2pro inh; Full-length CHIKV NSP2 protease enzymatic counterscreen; Potency, µM (highest dose often 50.7 µM), without a hit: at the top dose activity change, negative = inhibition, hits mostly inhibitors; 410 tested, 39% active; also: nearly all actives have a fitted effect of over 65% in size
Furin counterscr: human furin inhibition, counterscreen for nsP2pro inhibitors | shares compounds with nsP2pro inh | Recombinant human furin enzymatic counterscreen, fluorogenic substrate | Potency, µM (top dose mostly 50.6 µM), for the others: top-dose activity change, negative = inhibition, usual class: inhibitors | 410 tested, 6% active
nsP2 NS23 pep: nsP2pro inhibition on native NS2/3 peptide substrate | shares compounds with nsP2pro inh | 410 tested, 34% active | Potency, µM (series often up to 51 µM), without a hit: at the highest dose activity change, negative = inhibition, hits mostly inhibitors | Purified CHIKV nsP2 protease, endogenous NS2/3 peptide cleavage | AID 1964103; also: nearly all actives have a fitted effect of over 55% in size
Papain cs: inhibits papain in a CHIKV nsP2 protease selectivity counterscreen; shares compounds with nsP2pro inh; purified papain protease activity, enzymatic inhibition; Potency, µM (titrated, usually from 51 µM), inactives show top-dose activity change, negative = inhibition, usual class: inhibitors; 410 tested, 5% active; AID 1964104
nsP2pro confirm: CHIKV nsP2 protease inhibition, confirmatory qHTS; shares compounds with nsP2pro inh; CHIKV nsP2 protease enzymatic activity, qHTS; Potency, µM (series often up to 25.5 µM), for inactives: top-dose activity change, negative = inhibition, hits mostly inhibitors; 410 tested, 43% active; also: nearly all actives have a fitted effect of over 75% in size
HCV NS3 counter: selectivity counter-screen for CHIKV nsP2 protease inhibitors: HCV NS3/4A; shares compounds with nsP2pro inh; HCV NS3/4A protease biochemical counterscreen; Potency, µM (highest dose often 50.9 µM), usual class: inhibitors; 410 tested, 20% active; also: nearly all actives have a fitted effect of over 55% in size
An asterisk follows results filed as active; i = inactive; ? = inconclusive; ! = not confirmed by another sample; [ ] = another dose, or the depositor's remark. Shown is part of a subset that was picked to be rich in hits. Calls follow the shape of the full dose curve. % is scaled to controls: 0 for no effect and ±100 for the full control effect; potency is read from the fitted curve at half-maximal effect.

SMILES	nsP2pro inh	others
Cc1cnc(-c2ccccc2C(C)C)nc1NCC1CN(c2cccnc2)C1	-2%
FC(F)(F)c1cccc(N2CCN(C(=S)Nc3nccc4cccnc34)CC2)c1	i
Cc1cccc(-c2csc3ncnc(Sc4nnnn4C)c23)c1	i
O=C(c1ccno1)N1C[C@@H]2OCC(=O)N(CC3CCCCC3)[C@@H]2C1	8%[39.2 µM]
Oc1ccc(NCc2ccccc2OCc2ccccc2Cl)cc1	0.85µM*	CHIKV nsP2 cell=12µM*;CHIKV NSP2 FL=10µM*;Furin counterscr=-9%;nsP2 NS23 pep=16µM*;Papain cs=-11%;nsP2pro confirm=8µM*;HCV NS3 counter=18µM*
O=[N+]([O-])c1cc(S(=O)(=O)Nc2ccc(O)c3ccccc23)ccc1Cl	5µM*	CHIKV nsP2 cell=?;CHIKV NSP2 FL=16µM*;Furin counterscr=-18%;nsP2 NS23 pep=12µM*;Papain cs=?;nsP2pro confirm=5.7µM*;HCV NS3 counter=i
CC(C)(C)OC(=O)N1CCN(c2ccc(NCc3coc(-c4ccc(C#N)cc4)c3)cc2)CC1	10µM*	CHIKV nsP2 cell=?;CHIKV NSP2 FL=-27%;Furin counterscr=-4%;nsP2 NS23 pep=-12%;Papain cs=-9%;nsP2pro confirm=9%;HCV NS3 counter=?
Cc1nccn1C1(C(=O)O)CCN(Cc2ccc(-c3ccn[nH]3)o2)CC1	-15%
CCOC(=O)CC(SP(=S)(OC)OC)C(=O)OCC (centres undefined)	8.8µM*	CHIKV nsP2 cell=-23%;CHIKV NSP2 FL=23µM*;Furin counterscr=-16%;nsP2 NS23 pep=18µM*;Papain cs=?;nsP2pro confirm=5.7µM*;HCV NS3 counter=i
C=C1CC23CCC4[C@@](C)(CCC[C@@]4(C)C(=O)O)C2CCC1C3 (some centres undefined)	13%
O=C(Nc1nc(-c2ccccc2)cs1)c1ccncc1NS(=O)(=O)c1ccc2c(c1)CCC2	i
COc1ccc2c(c1)[nH]c1c(C)nccc12	-7%
COCC1CN(C)CC12CCN(C(=O)c1cc3ccccc3[nH]1)CC2 (centres undefined)	i
O=C(Nc1nc(-c2ccccc2)cs1)c1ccncc1NS(=O)(=O)c1ccc(F)cc1Cl	i
Oc1ccc(NCc2ccccc2OCc2ccccc2F)cc1	8.9µM*	CHIKV nsP2 cell=?;CHIKV NSP2 FL=23µM*;Furin counterscr=-3%;nsP2 NS23 pep=21µM*;Papain cs=-10%;nsP2pro confirm=?;HCV NS3 counter=?
CC(C)n1cnc2c(NCc3cccc(C(F)(F)F)c3)ncnc21	31%
CC(=O)c1ccc(N2CCN(S(=O)(=O)c3ccc4[nH]c(=O)oc4c3)CC2)cc1	i
COC(O)(CC(C)C)C1Oc2cc(C)[nH]c(=O)c2O1 (centres undefined)	8.8µM*	CHIKV nsP2 cell=11%;CHIKV NSP2 FL=-6%;Furin counterscr=-4%;nsP2 NS23 pep=1%;Papain cs=-3%;nsP2pro confirm=-23%;HCV NS3 counter=i
O=C(Nc1ccc(N2CCN(c3ccc(F)cc3)CC2)c(C(=O)O)c1)c1cccs1	?	CHIKV nsP2 cell=36%;CHIKV NSP2 FL=5.2µM*;Furin counterscr=-17%;nsP2 NS23 pep=13µM*;Papain cs=-3%;nsP2pro confirm=8µM*;HCV NS3 counter=4.1µM*
Cn1c(=O)c2c(nc(CN3CCN(C(=O)C4CC4)CC3)n2Cc2ccccc2Cl)n(C)c1=O	-8%
CO[C@H]1C[C@@H]2CC[C@@H](C)[C@@](O)(O2)C(=O)C(=O)N2CCCC[C@H]2C(=O)O[C@H]([C@H](C)C[C@@H]2CC[C@@H](OCCO)[C@H](OC)C2)CC(=O)[C@H](C)/C=C(/C)[C@@H](O)[C@@H](OC)C(=O)[C@H](C)C[C@H](C)\C=C/C=C\C=C/1C	-21%[10 µM]
CC1CC2(O)OC(=O)C3=C2C(CCC3)[C@@]12C[C@@H](c1ccoc1)OC2=O (some centres undefined)	?	CHIKV nsP2 cell=-6%[33.5 µM];CHIKV NSP2 FL=?;Furin counterscr=-9%[33.5 µM];nsP2 NS23 pep=?;Papain cs=-10%[33.5 µM];nsP2pro confirm=-38%[16.7 µM];HCV NS3 counter=1.8µM*
NNCCc1ccc(NC(=O)CCCc2ccccc2)cc1	-17%
O=C(NC1CCCc2c1cnn2-c1ccc(F)cc1F)c1ccncc1 (centres undefined)	-10%
COc1ccc(-c2nnc(SCC(=O)Nc3c(C)cccc3C)nc2-c2ccc(OC)cc2)cc1	-25%
SMILES	nsP2pro inh	others
CC(C)[C@@](C)(O)[C@@H]1CN(c2nc(-c3[nH]nc4ncccc34)c(F)cc2Cl)CCN1	61%
COc1cc(C)c2c(c1C)C[C@H](C(C)C(=O)NCc1ccco1)CC2 (some centres undefined)	7.9µM*	CHIKV nsP2 cell=-14%
COC(=O)N[C@H](C(=O)N1CCC[C@H]1C(=O)Nc1ccc([C@@H]2CC[C@@H](c3ccc(NC(=O)[C@@H]4CCCN4C(=O)[C@@H](NC(=O)OC)C(C)C)cc3)N2c2ccc(C(C)(C)C)cc2)cc1)C(C)C	-19%
CCCCCCCCCCCCCCCCCC(=O)O	?	CHIKV nsP2 cell=5%;CHIKV NSP2 FL=3.7µM*;Furin counterscr=5%;nsP2 NS23 pep=-19%;Papain cs=21µM*;nsP2pro confirm=4µM*;HCV NS3 counter=i
CC(C)[C@H]1C(=O)N[C@@H](CCCN=C(N)N)C(=O)NCC(=O)N[C@@H](CC(=O)O)C(=O)N[C@H](Cc2ccccc2)C(=O)N1C	-1%
O=C(O)c1ccc2c(c1)C(=O)N([C@H](Cc1ccc([N+](=O)[O-])cc1)C(=O)O)C2=O	-7%
Cc1cccc(-n2cnc3cc(C(=O)N4CCC(C#N)CC4)ccc32)c1	1%
COc1ccc(C(=O)N2CCC(c3ncc(C)n3C(C)C)C2)cc1 (centres undefined)	2%
C[C@H](NCCc1ccc(O)cc1)[C@H](O)c1ccc(O)cc1	-1%
CCNC(=O)N1CC(C(=O)NCc2cccc(C)c2)CC(c2ccc(F)c(C)c2)C1 (centres undefined)	4%
OCC=Cc1ccccc1	1%
Cc1ccc(-c2ccc(=O)n(CC(=O)NCCc3ncc[nH]3)n2)cc1	i
